Measurements: PubChem BioAssay AID1159580 (chemical genetic matrix, 2015)
Hit rate of the full screen: of about 5,500 compounds, about 2,000 (36%) were called active. Not shown: some 18% with an inconclusive outcome. No stated cut-off is given here; in the data, active means normalized growth mostly below about 0.91 (no sharp cut-off); inconclusive means no clear call, values can overlap the other calls; inactive means mostly above about 0.92. This is one part of the list.

Assay: chemical genetic growth profiling, strain panel (AID 1159580);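 further: tested at 20 µM; growth read once vehicle control cultures reached saturation at 30 °C; 1 = growth at the plate median or of vehicle wells; lower values mean less growth of the strain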
Conditions: growth OD

Measured: normalized growth

CC(=O)OC1CCC2(C)C(CC(OC(C)=O)C3(C)C4=CC(=O)OC(c5ccoc5)C4(C)CCC23)C1(C)C (stereo unspecified)
inactive: S. cerevisiae deletion strains, locus YAL013W, strain DEP1, hits give low values 0.989 | S. cerevisiae deletion strains, locus YBR021W, strain FUR4, hits give low values 1.02 | S. cerevisiae deletion strains, locus YBR229C, strain ROT2, hits give low values 1 | S. cerevisiae deletion strains, locus YCL029C, strain bik1, hits give low values 0.995 | S. cerevisiae deletion strains, locus YDL035C, strain GPR1, hits give low values 0.972 | S. cerevisiae deletion strains, locus YDL074C, strain BRE1, hits give low values 0.791 | S. cerevisiae deletion strains, locus YDL101C, strain DUN1, hits give low values 0.995 | S. cerevisiae deletion strains, locus YDL134C, strain PPH21, hits give low values 0.989 | S. cerevisiae deletion strains, locus YDL185W, strain tfp1, hits give low values 0.963 | S. cerevisiae deletion strains, locus YDL192W, strain arf1, hits give low values 0.998 | S. cerevisiae deletion strains, locus YDR101C, strain arx1, hits give low values 1.01 | S. cerevisiae deletion strains, locus YDR150W, strain NUM1, hits give low values 0.98 | S. cerevisiae deletion strains, locus YDR162C, strain NBP2, hits give low values 1.01 | S. cerevisiae deletion strains, locus YDR318W, strain mcm21, hits give low values 0.992 | S. cerevisiae deletion strains, locus YDR388W, hits give low values 1 | S. cerevisiae deletion strains, locus YDR502C, strain sam2, hits give low values 1.01 | S. cerevisiae deletion strains, locus YEL061C, strain CIN8, hits give low values 1.01 | S. cerevisiae deletion strains, locus YER110C, hits give low values 1 | S. cerevisiae deletion strains, locus YER155C, strain BEM2, hits give low values 0.997 | S. cerevisiae deletion strains, locus YER167W, strain BCK2, hits give low values 0.994 | S. cerevisiae deletion strains, locus YGL078C, strain dbp3, hits give low values 0.993 | S. cerevisiae deletion strains, locus YGL086W, strain mad1, hits give low values 0.969 | S. cerevisiae deletion strains, locus YGL248W, strain PDE1, hits give low values 1.01 | S. cerevisiae deletion strains, locus YGR078C, strain PAC10, hits give low values 0.948 | S. cerevisiae deletion strains, locus YGR135W, strain pre9, hits give low values 1.04 | S. cerevisiae deletion strains, locus YGR229C, strain SMI1, hits give low values 0.986 | S. cerevisiae deletion strains, locus YGR252W, strain gcn5, hits give low values 0.961 | S. cerevisiae deletion strains, locus YHR030C, strain SLT2, hits give low values 0.998 | S. cerevisiae deletion strains, locus YHR079C, strain IRE1 (second series), hits give low values 0.972 | S. cerevisiae deletion strains, locus YHR094C, strain hxt1, hits give low values 0.989 | S. cerevisiae deletion strains, locus YHR129C, strain ARP1, hits give low values 1 | S. cerevisiae deletion strains, locus YHR200W, strain rpn10, hits give low values 1 | S. cerevisiae deletion strains, locus YIL066C, strain RNR3, hits give low values 0.973 | S. cerevisiae deletion strains, locus YIL073C, strain SPO22, hits give low values 0.882 | S. cerevisiae deletion strains, locus YIL125W, strain kgd1, hits give low values 1 | S. cerevisiae deletion strains, locus YIR030C, strain dcg1, hits give low values 1 | S. cerevisiae deletion strains, locus YJL095W, strain BCK1, hits give low values 1.01 | S. cerevisiae deletion strains, locus YJL134W, strain LCB3, hits give low values 1 | S. cerevisiae deletion strains, locus YJL168C, strain set2, hits give low values 1 | S. cerevisiae deletion strains, locus YJL187C, strain SWE1 (second series), hits give low values 0.994 | S. cerevisiae deletion strains, locus YJR043C, strain POL32, hits give low values 0.997 | S. cerevisiae deletion strains, locus YJR075W, strain HOC1, hits give low values 1.01 | S. cerevisiae deletion strains, locus YKL009W, strain mrt4, hits give low values 0.988 | S. cerevisiae deletion strains, locus YKL068W, hits give low values 0.982 | S. cerevisiae deletion strains, locus YKL085W, strain MDH1 (second series), hits give low values 0.994 | S. cerevisiae deletion strains, locus YKL085W, strain MDH1, hits give low values 0.994 | S. cerevisiae deletion strains, locus YKL190W, strain CNB1, hits give low values 0.977 | S. cerevisiae deletion strains, locus YKR001C, strain vps1, hits give low values 0.974 | S. cerevisiae deletion strains, locus YLR039C, strain RIC1, hits give low values 0.986 | S. cerevisiae deletion strains, locus YLR058C, strain SHM2, hits give low values 0.989 | S. cerevisiae deletion strains, locus YLR102C, strain apc9, hits give low values 0.995 | S. cerevisiae deletion strains, locus YLR262C, strain YPT6, hits give low values 0.954 | S. cerevisiae deletion strains, locus YLR268W, strain sec22, hits give low values 1.03 | S. cerevisiae deletion strains, locus YLR330W, strain CHS5, hits give low values 0.995 | S. cerevisiae deletion strains, locus YLR342W, strain FKS1 (second series), hits give low values 0.996 | S. cerevisiae deletion strains, locus YLR371W, strain rom2, hits give low values 0.983 | S. cerevisiae deletion strains, locus YLR418C, strain cdc73, hits give low values 1.01 | S. cerevisiae deletion strains, locus YML016C, strain PPZ1, hits give low values 1 | S. cerevisiae deletion strains, locus YML032C, strain rad52, hits give low values 0.986 | S. cerevisiae deletion strains, locus YML124C, strain tub3, hits give low values 1 | S. cerevisiae deletion strains, locus YMR078C, strain ctf18, hits give low values 1 | S. cerevisiae deletion strains, locus YMR223W, strain ubp8, hits give low values 0.99 | S. cerevisiae deletion strains, locus YMR263W, strain SAP30, hits give low values 0.982 | S. cerevisiae deletion strains, locus YMR307W, strain GAS1, hits give low values 0.924 | S. cerevisiae deletion strains, locus YNL067W, strain RPL9B, hits give low values 0.99 | S. cerevisiae deletion strains, locus YNL128W, strain TEP1, hits give low values 1 | S. cerevisiae deletion strains, locus YNL153C, strain GIM3, hits give low values 0.989 | S. cerevisiae deletion strains, locus YNL233W, strain BNI4, hits give low values 1 | S. cerevisiae deletion strains, locus YNL250W, strain rad50, hits give low values 0.985 | S. cerevisiae deletion strains, locus YNL271C, strain bni1, hits give low values 1 | S. cerevisiae deletion strains, locus YNL298W, strain CLA4, hits give low values 1.01 | S. cerevisiae deletion strains, locus YNL307C, strain MCK1, hits give low values 0.995 | S. cerevisiae deletion strains, locus YNL322C, strain KRE1, hits give low values 0.992 | S. cerevisiae deletion strains, locus YNR052C, strain pop2, hits give low values 0.999 | S. cerevisiae deletion strains, locus YOL006C, strain TOP1, hits give low values 0.937 | S. cerevisiae deletion strains, locus YOL012C, strain htz1 1.25 | S. cerevisiae deletion strains, locus YOL147C, strain pex11, hits give low values 0.995 | S. cerevisiae deletion strains, locus YOR061W, strain CKA2, hits give low values 0.996 | S. cerevisiae deletion strains, locus YOR069W, strain VPS5, hits give low values 0.998 | S. cerevisiae deletion strains, locus YOR136W, strain idh2, hits give low values 1 | S. cerevisiae deletion strains, locus YOR144C, strain elg1, hits give low values 0.994 | S. cerevisiae deletion strains, locus YOR184W, strain ser1, hits give low values 0.976 | S. cerevisiae deletion strains, locus YOR316C, strain cot1, hits give low values 1 | S. cerevisiae deletion strains, locus YPL055C, strain LGE1, hits give low values 0.908 | S. cerevisiae deletion strains, locus YPL241C, strain CIN2, hits give low values 0.987 | S. cerevisiae deletion strains, locus YPR119W, strain clb2, hits give low values 1 | S. cerevisiae deletion strains, locus YPR141C, strain kar3, hits give low values 0.998 | S. cerevisiae deletion strains, locus YPR163C, strain tif3, hits give low values 0.999 | S. cerevisiae deletion strains, locus YPR167C, strain met16, hits give low values 1 | S. cerevisiae deletion strains, strain wtn01, hits give low values 0.999 | S. cerevisiae strains, strain wild type, hits give low values 0.996
